Screen size: about 390,000 compounds; about 4,000 (1%) were called active. Not shown: some 4% with an inconclusive outcome. Calls come from the whole dose curve; as a rule, active = well fitted inhibition curve with a large enough effect; inconclusive = small, poorly fitted or top-dose-only effect; inactive = no such curve, though single readings can be large or run the other way. Many of the other results were omitted from the sample, so actives are more common in it than they were.
Target: Thioredoxin reductase 1, cytoplasmic (Rattus norvegicus) (UniProt O89049)
Test: qHTS Assay for Inhibitors of Mammalian Selenoprotein Thioredoxin Reductase 1 (TrxR1): qHTS; note: nearly all actives have a fitted effect of over 65% in size
Settings: recombinant rTrxR1, NADPH fluorescence consumption, selenite substrate; series mostly up to 114 µM; activity change, negative = inhibition: at the top concentration
Source text: The selenoprotein thioredoxin reductase (TrxR; EC 1.8.1.9) is a FAD containing homodimeric pyridine nucleotide-disulfide oxidoreductase with many cellular roles. Together with NADPH and its prime substrate thioredoxin (Trx), the enzyme forms the core of the Trx system. The mammalian Trx system exerts a wide spectrum of functions including redox regulation, antioxidant defense, regulation of transcription factors as well as support of cell growth and replication. Many of these functions involve the reduction of Trx, which may subsequently reduce a number of different substrates including ribonucleotide reductase, peroxiredoxins or NFkB. Mammalian TrxR itself also has a broad substrate specificity, reducing both protein and non-protein substrates, including low molecular weight compounds such as dehydroascorbate, lipoic acid, ubiquinone, and juglone. In addition, several drugs in clinical use for anticancer treatment are indeed known to target TrxR1.
This BioAssay is a validation of an NADPH fluorescence-based, dual-purpose qHTS rTrxR1 assay designed to find potential inhibitors and substrates of rTrxR1. For this particular BioAssay, actives are potential inhibitors. See related BioAssay for substrate data deposition.
NIH Molecular Libraries Probe Production Network [MLPCN]
NIH Chemical Genomics Center [NCGC]
Assay Provider: Elias Arner, Karolinska Institute
Assay protocol: 2 uL of reagents (buffer in column 4 as negative control and 90 nM rTrxR1 in columns 1-3 and 5-48) were dispensed into Greiner black solid-bottom 1,536-well assay plates, followed by 1 uL of NADPH (400 uM final concentration) to each well. The plates were centrifuged at 1000 rpm for 15 seconds and subsequently incubated for 5 min at room temperature (~22 deg C) to allow for rTrxR1 reduction. Compounds (23 nL) were then transferred via Kalypsys pin tool equipped with 1536-pin array (10 nL slotted pins, V&P Scientific, San Diego, CA). In addition, a duplicate 2-fold serial dilution of the control compounds auranofin, a known gold-based TrxR1 inhibitor, and juglone (5-hydroxy-1,4-naphthoquinone), a natural TrxR1 substrate, were pin-transferred to columns 2 and 3, respectively. After incubation for 15 min at room temperature (~22 deg C), 1 uL of selenite (400 uM final concentration) were dispensed to each well. The plate was immediately transferred to a ViewLux high-throughput CCD imager (PerkinElmer), wherein kinetic measurements of NADPH fluorescence (Ex 340 nm, Em 450 nm) were acquired (8 minute kinetic read, see Table 1). Read 1 was utilized to assess the capacity of a compound to serve as an rTrxR1 substrate, i.e. a decrease in NADPH fluorescence compared to the no-compound background is an indication of a substrate behavior for that particular compound. For inhibitory activity of a compound, delta values, computed as the difference in fluorescence intensity between the first and last reads of an 8-minute time kinetic window, were used. All reagents were diluted in an assay buffer consisting of 50 mM Tris-HCl, pH 7.5, 2 mM EDTA, and 0.01% Tween-20.
Throughout the screen, reagent bottle and all liquid lines were made light-tight to minimize reagent degradation. All screening operations were performed on a fully integrated robotic system (Kalypsys, San Diego, CA) containing one RX-130 and two RX-90 anthropomorphic robotic arms (Staubli, Duncan, SC). Library plates were screened starting from the lowest and proceeding to the highest concentration, and a 'double-pinning' step of the highest concentration was required to access higher concentrations of compounds. Vehicle-only plates, with DMSO being pin-transferred to the columns 5-48, were inserted uniformly at the beginning and the end of each library in order to monitor and record any shifts in the background, which can be affected by reagent dispensers or loss in enzyme activity over time. […]
% is set by controls: 0 for no effect and ±100 for the full control effect; potency is the fitted concentration of half-maximal effect.

Chain of Thioredoxin reductase 1, cytoplasmic (Rattus norvegicus) (O89049 whole entry, looked up): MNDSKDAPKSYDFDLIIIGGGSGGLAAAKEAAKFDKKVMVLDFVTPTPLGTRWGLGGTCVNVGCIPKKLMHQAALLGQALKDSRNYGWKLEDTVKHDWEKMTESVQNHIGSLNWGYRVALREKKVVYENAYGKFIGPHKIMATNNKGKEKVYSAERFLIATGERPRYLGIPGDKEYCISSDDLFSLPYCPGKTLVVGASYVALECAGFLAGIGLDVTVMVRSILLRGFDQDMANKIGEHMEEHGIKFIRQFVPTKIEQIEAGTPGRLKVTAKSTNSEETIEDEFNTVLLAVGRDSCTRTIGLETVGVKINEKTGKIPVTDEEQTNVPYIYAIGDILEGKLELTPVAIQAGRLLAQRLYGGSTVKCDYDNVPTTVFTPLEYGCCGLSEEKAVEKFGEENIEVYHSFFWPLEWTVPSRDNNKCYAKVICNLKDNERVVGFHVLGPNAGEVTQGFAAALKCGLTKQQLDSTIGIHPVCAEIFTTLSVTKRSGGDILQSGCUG

SMILES | activity change, negative = inhibition | Potency
Cc1ccc(C)c(N2CCN(Cc3nnc(-c4ccccc4)o3)CC2)c1 | 16.7% (inactive) | 
O=C(Cn1ncn2nc(-c3cccs3)cc2c1=O)NCc1cccc(Br)c1 | 17.3% (inactive) | 
COc1cccc(-c2n[nH]c3c2C(c2cccc(O)c2)N(C)C3=O)c1 (centres undefined) | 15.4% (inactive) | 
Cn1c(=O)c2cn(-c3cccc4ccccc34)cc2n(C)c1=O | -9.19% (inactive) | 
CC(C)c1ccc(C2C(C(=O)c3ccco3)=C(O)C(=O)N2CC2CCCO2)cc1 (centres undefined) | -3.52% (inactive) | 
CN(C)c1ccc(C=Nc2ccc(/C=C/c3ccnc4ccccc34)cc2)cc1 | -22.1% (inactive) | 
CN(C)/C=C1/Nc2ccccc2C1=O |  | 35.5 µM (active)
O=C(CCS(=O)(=O)c1cc(Br)cc2c1N(C(=O)C1CC1)CC2)Nc1ccc(C(F)(F)F)cc1 | 13.6% (inactive) | 
CCOC(=O)c1ccccc1NC(=O)c1nn(-c2ccc(OC)c(Cl)c2)c(=O)c2c1c1ccccc1n2C | 15.4% (inactive) | 
O=C(Nc1cccnc1)c1cc2cc(Br)ccc2oc1=O | -6.18% [at 57.1 µM] (inactive) | 
COc1ccc(Cn2cc(C(=O)c3ccc(C)cc3)c(=O)c3cc(OC)c(OC)cc32)cc1 | 21.9% (inactive) | 
Brc1ccc2c(c1)NC(c1cccnc1)=NC(c1ccccc1)=N2 | 25% (inactive) | 
O=C(CCS(=O)(=O)c1ccccc1)N(Cc1cccnc1)c1nc2c(F)cccc2s1 |  | 3.98 µM (active)
Cc1cccc(-n2ncc(Cl)c(Cl)c2=O)c1 |  | 44.7 µM (active)
Brc1nc2ncnc(NCc3ccco3)c2[nH]1 | 24.3% [at 0.0914 µM] (inactive) | 
O=C1O/C(=C\c2ccc(O)cc2)C(O)=C1c1ccc(O)cc1 | 0.176% (inactive) | 
Cc1cc(F)ccc1NS(=O)(=O)c1ccc(-n2cccn2)cc1 | 24.6% (inactive) | 
COC(=O)C1=C(C(=O)OC)[C@@H]2N(Cc3ccccc3)c3ccccc3[C@@]23C[C@@H](C(=O)OC)N(S(=O)(=O)c2ccc(C(F)(F)F)cc2)C3=N1 | -11.6% (inactive) | 
Cc1ccc(-n2c(=O)cc(N3CCN(Cc4ccccc4)CC3)[nH]c2=O)cc1 | -31.5% (inactive) | 
O=C(Nc1ccc2nc(SCCOc3ccccc3)sc2c1)c1ccco1 | -12.7% (inactive) | 
O=C(/C=C/c1ccco1)NC(=S)N1CCCCC1 |  | 28.2 µM (active)
O=C(NC(Cc1ccccc1)C(=O)O)/C(=C\c1ccccc1)NC(=O)c1ccco1 (centres undefined) | 12.3% [at 57.1 µM] (inactive) | 

SMILES | activity change, negative = inhibition | Potency
CCOC(=O)c1ccc(NC(=O)C2CC(=O)NC(=Nc3ccc(C)c(C)c3)S2)cc1 (centres undefined) | 3.72% (inactive) | 
CCOc1ccc(CNC(=O)c2ccc(CS(=O)c3ccccc3)o2)cc1 (centres undefined) | 21.2% (inactive) | 
S=c1[nH]c(=S)c2n[nH]nc2[nH]1 |  | 15.8 µM (active)
CN(C)c1cccc2ccccc12 | -16.8% (inactive) | 
Cc1ccc(C(=O)NC(=S)Nc2ccc3[nH]c(=O)[nH]c3c2)cc1C | 2.89% [at 57.1 µM] (inactive) | 
Cc1c(Cl)cccc1NC(=O)Cn1cc(C(=O)c2cccs2)c2ccccc21 | 3.36% (inactive) | 
CC1(C)Cc2ccccc2-c2c[nH]c(=O)n21 | 3.99% (inactive) | 
O=S(=O)(NCCCN1CCOCC1)c1ccc(F)c(Cl)c1 | 12% (inactive) | 
Cc1cccc(-c2nc(CS(=O)CC(=O)NC(C)CCc3ccccc3)c(C)o2)c1 (centres undefined) |  | 17.8 µM (active)
COc1ccc(N=C2C=CC(=O)O2)cc1 |  | 10 µM (active)
COc1ccc(CNC(=O)Cn2nnc(-c3ccc(S(C)(=O)=O)cc3)n2)cc1 | 15.6% (inactive) | 
CCCCS(=O)(=O)c1oc(-c2cccs2)nc1S(=O)(=O)c1ccccc1 |  | 0.447 µM (active)
O=C(Nc1ccccc1Cl)/C(Cl)=C(\Cl)S(=O)c1ccccc1 (centres undefined) |  | 0.398 µM (active)
COc1ccc(Cc2nnc(SCC(=O)c3cccc([N+](=O)[O-])c3)n2C)cc1 |  | 79.4 µM (active)
O=C(NCCCN1CCOCC1)c1ccccc1NS(=O)(=O)c1ccc(F)cc1 | 12.5% [at 57.1 µM] (inactive) | 
O=C(NC(=S)Nc1ncccn1)c1ccccc1Br | 21.2% (inactive) | 
Nc1nc(Sc2ncccc2[N+](=O)[O-])n[nH]1 | 15.9% (inactive) | 
Cn1c(SCC(=O)N2CCCC2)nnc1-c1cccs1 | -0.504% (inactive) | 
COc1ccc(C(=O)COC(=O)COc2ccc(C)c(C)c2)cc1 | -3.4% (inactive) | 
COc1ccc2[nH]c3c(c2c1)CCN(C(=O)CCC1CCCC1)C3c1ccc(F)cc1 (centres undefined) | 10.3% (inactive) | 
CN(C)c1ccc(/C=C/C=C/c2ccnc3ccccc23)cc1 | -12.8% (inactive) | 
Cc1ccc(-c2nc(Cn3c(=O)cc(-c4ccccc4)c4c(C)nn(C)c43)c(C)o2)cc1 | 16.5% [at 57.1 µM] (inactive) | 

SMILES | activity change, negative = inhibition | Potency
Cn1nnnc1SCC(=O)Nc1sccc1C(N)=O | 13.4% [at 11.4 µM] (inactive) | 
CCn1c(CNC(=O)c2ccco2)nnc1SCC(=O)Nc1cccc(F)c1 | 27.1% (inactive) | 
Cc1ccc(CCNC(=O)c2ccc(CS(=O)(=O)Cc3cccc(C)c3)o2)cc1 | 4% [at 57.1 µM] (inactive) | 
COc1ccc(CCC(=O)NCCc2csc(-c3ccc(Cl)cc3)n2)cc1 | 7.28% [at 57.1 µM] (inactive) | 
Cc1ccc(Cn2cnc3c(cnn3C(C)(C)C)c2=O)c(F)c1 | 17.2% (inactive) | 
CCCN1CCC(=O)N(C(CSc2ccc(C)cc2)Cc2ccccc2)CC1 (centres undefined) | -13.5% (inactive) | 
O=C(NCc1cccnc1)C(=O)NCC(c1cccnc1)N1CCN(c2ccccc2)CC1 (centres undefined) | 0.912% (inactive) | 
O=C(COC(=O)c1ccccc1OCCOc1ccccc1)Nc1cccc(Br)c1 | 9.98% (inactive) | 
CN(C)/C=C1\C=C(c2ccccc2)OC1=O |  | 28.2 µM (active)
Cn1c(=O)c(C(=O)O)nn(-c2ccccc2)c1=O | 2.12% (inactive) | 
CCc1nn(CC(=O)Nc2cccc(C)c2C)c(=O)c2cc3sccc3n12 | 12.2% (inactive) | 
COc1ccc(CCN2C(=O)C3CC=C(C)CC3C2=O)cc1OC (centres undefined) | 20.2% (inactive) | 
OC[C@H]1O[C@@H](n2cnc3c(N[C@H]4CC5CCC4C5)ncnc32)[C@H](O)[C@@H]1O (some centres undefined) | 5.49% (inactive) | 
COCCNc1nnc(SCC(=O)NNC(=O)c2ccco2)s1 | -14.3% (inactive) | 
Cc1ccc(NC(=O)CN2C(=O)C(c3ccc(F)cc3)=NC23CCCCCC3)c(C)c1 | 11.7% (inactive) | 
COc1cccc(N(CC(=O)NCCSc2ccccn2)S(C)(=O)=O)c1 | 25.6% (inactive) | 
CC(C)c1ccc(NC(=O)CN(C)S(=O)(=O)c2ccc3c(c2)c(=O)n(C)c(=O)n3C)cc1 | -3.44% (inactive) | 
O=C(NC(=S)Nc1ccc(Br)cc1F)C1CCCCC1 | 11% [at 57.1 µM] (inactive) | 
O=C(CSc1ccc(-c2ccco2)nn1)NCc1ccc2c(c1)OCO2 | -71.2% (inactive) | 
Cc1ccc(SC(=O)COc2ccc(C)c(C)c2)cc1 |  | 8.91 µM (active)

From PubChem BioAssay AID588453 (National Center for Advancing Translational Sciences (NCATS), 2011)
